According to PubChem BioAssay (NCATS):
Where “and” joins values, the source holds several entries; their conditions need not be identical. Equal entries are not always repeated. Inconclusive results are not listed. Calls of active or inactive are those of the source. Unless noted, the call rests on the fitted dose curve; in most records, active means well fitted cell-killing curve with a large enough effect; inconclusive means small, poorly fitted or top-dose-only effect; inactive means flat fitted curve, though single readings scatter.

Legend:
[1] = Cell Viability - LYMP2-019 (AID 973);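 further: 0% = DMSO alone and full effect = 92 µM tetraoctylammonium bromide; nearly all actives have a fitted effect of over 55% in size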
Method in brief: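 Human lymphoblastoid cells were seeded at 2500 cells/well, preincubated 5 hr at 37 C, then exposed to compounds for 24 hr at 37 C in complete medium. Intracellular ATP was measured by CellTiter-Glo luminescence; AC50 from Hill fits.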

[2] = Cell Viability - LYMP2-021 (AID 974);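 further: compound exposure lasts 24 hours at 37 °C; on the % scale 0 is the no-effect control and ±100 the full control effect; nearly all actives have a fitted effect of over 55% in size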
Method in brief: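 Human lymphoblastoid cells (2500/well) were preincubated 5 hr at 37 C, then exposed to compounds for 24 hr at 37 C in complete medium. Intracellular ATP was read by CellTiter-Glo luminescence; AC50 came from Hill-equation fits of concentration-response data.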

[3] = Cell Viability - LYMP2-023 (AID 975);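 further: cellular ATP measured by luciferase luminescence as viability proxy; plate controls were DMSO only for no effect and 92 µM tetraoctylammonium bromide control for full effect; nearly all actives have a fitted effect of over 55% in size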
Method in brief: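 Human lymphoblastoid cells (2500/well) were preincubated 5 hr at 37 C, then exposed to compounds for 24 hr at 37 C in complete medium. Cellular ATP was read by CellTiter-Glo luminescence, and AC50 came from Hill-equation fits.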

[4] = Cell Viability - LYMP2-025 (AID 976);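 further: plate controls were DMSO only for no effect and tetraoctylammonium bromide control for full effect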
Method in brief: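 Human lymphoblastoid LYMP2-025 cells (2500/well) were pre-incubated 5 hr at 37 C, then treated with compounds for 24 hr at 37 C in complete medium. Viability was read as intracellular ATP by CellTiter-Glo luminescence; AC50 from Hill fits.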

[5] = Cell Viability - LYMP2-002 (AID 977);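 further: plate controls were DMSO only for no effect and 92 µM tetraoctylammonium bromide for full effect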
Method in brief: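 Luminescent ATP readout (CellTiter-Glo, 30 min room temperature) after 24 h compound exposure at 37 C of a human lymphoblastoid line, 2500 cells/well. AC50 values derived by standard Hill fitting of qHTS concentration-response data.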

[6] = Cell Viability - LYMP2-006 (AID 978); further: on the % scale 0 is the no-effect control and ±100 the full control effect; nearly all actives have a fitted effect of over 60% in size
Method in brief: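 Concentration-dependent loss of intracellular ATP in a human lymphoblastoid line after 24 hr treatment at 37 C was measured by CellTiter-Glo luminescence, with AC50 values obtained from standard Hill-equation modelling.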

[7] = Cell Viability - LYMP2-007 (AID 979);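 further: cells exposed to compound for 24 h before reading; 0% = DMSO only and the negative end = 92 µM tetraoctylammonium bromide; nearly all actives have a fitted effect of over 60% in size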
Method in brief: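 Human lymphoblastoid cells (2500/well) were plated in complete medium, incubated 5 hr at 37 C, then exposed to compounds for 24 hr at 37 C. Intracellular ATP was read by CellTiter-Glo luminescence after 30 min at room temperature; AC50 from Hill fits.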

[8] = Cell Viability - LYMP2-008 (AID 980); further: on the % scale 0 is the no-effect control and ±100 the full control effect; nearly all actives have a fitted effect of over 60% in size
Method in brief: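 Human lymphoblastoid cells (2500/well) were plated, held 5 hr at 37 C, then exposed to compounds for 24 hr at 37 C in complete medium. Intracellular ATP was read by CellTiter-Glo luminescence; AC50 from Hill-fitted concentration-response.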

[9] = Cell Viability - LYMP2-010 (AID 981); further: on the % scale 0 is the no-effect control and ±100 the full control effect; nearly all actives have a fitted effect of over 55% in size
Method in brief: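 Human lymphoblastoid LYMP2-010 cells (2500/well) were preincubated 5 hr at 37 C, then exposed to compounds for 24 hr at 37 C in complete medium. Intracellular ATP was measured by CellTiter-Glo luminescence after 30 min at room temperature; AC50 from Hill-fitted concentration-response.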

[10] = Cell Viability - LYMP2-012 (AID 982)
[11] = Cell Viability - LYMP2-014 (AID 983);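 further: plate controls were DMSO only for no effect and 92 µM tetraoctylammonium bromide for full effect; nearly all actives have a fitted effect of over 50% in size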
Method in brief: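 Human lymphoblastoid cells (2500/well) were pre-incubated 5 hr at 37 C, then exposed to compounds in complete medium for 24 hr at 37 C. Intracellular ATP was read by CellTiter-Glo luminescence after 30 min at room temperature; AC50 from Hill fits.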

[12] = Cell Viability - LYMP2-016 (AID 984)
Method in brief: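 Acute toxicity in a Coriell human lymphoblastoid line is scored as loss of intracellular ATP over 24 h of treatment in complete medium. CellTiter-Glo signal is fitted across concentrations with the Hill equation to give AC50.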

[13] = Cell Viability - LYMP2-018 (AID 985);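 further: compound exposure lasted 24 hr at 37 °C; plate controls were DMSO only for no effect and tetraoctylammonium bromide at 92 µM for full effect; nearly all actives have a fitted effect of over 50% in size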
Method in brief: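 Human lymphoblastoid cells (2500/well) were pre-incubated 5 hr at 37 C, then exposed to compounds for 24 hr at 37 C in complete medium. Viability was read as intracellular ATP by CellTiter-Glo luminescence; AC50 values came from Hill-equation fits.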

[14] = Cell Viability - LYMP2-020 (AID 986)
Method in brief: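 Human lymphoblastoid cells, 2500/well, were pre-incubated 5 hr at 37 C, then exposed to compounds for 24 hr at 37 C in complete medium. Intracellular ATP was read by CellTiter-Glo luminescence, and AC50 was derived by Hill fitting of concentration-response data.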

[15] = Cell Viability - LYMP2-022 (AID 987)
Method in brief: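 Human lymphoblastoid cells, 2500/well, preincubated 5 hr at 37 C, then exposed to compounds over a concentration range for 24 hr at 37 C in complete medium. Viability read as intracellular ATP by CellTiter-Glo luminescence after 30 min at room temperature; AC50 from Hill fits.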

[16] = Cell Viability - LYMP2-024 (AID 988);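 further: plate controls were DMSO only for no effect and 92 µM tetraoctylammonium bromide for full effect; nearly all actives have a fitted effect of over 60% in size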
Method in brief: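 Human lymphoblastoid cells (2500/well) in complete medium were preincubated 5 hr at 37 C, then exposed to compounds for 24 hr at 37 C. Intracellular ATP was read by CellTiter-Glo luminescence; AC50 from Hill-equation fits of concentration-response data.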

[17] = Cell Viability - LYMP2-026 (AID 989); further: on the % scale 0 is the no-effect control and ±100 the full control effect; nearly all actives have a fitted effect of over 50% in size
Method in brief: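 Human lymphoblastoid cells (2500/well) in complete medium were preincubated 5 hr at 37 C, then exposed to compounds for 24 hr at 37 C. Cellular ATP was read by CellTiter-Glo luminescence; AC50 from Hill-equation fits of concentration-response data.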

[18] = qHTS Assay for Lipid Storage Modulators (AID 1519; calls by dose curve; on activity change, negative = inhibition: on the % scale 0 is the no-effect control and ±100 the full control effect); conditions: Drosophila S3 cells, BODIPY lipid droplet/cell ratio, laser cytometry, cells loaded with oleic acid
Method in brief: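 Cells seeded at 5,000 per well were treated with compounds over a concentration series and loaded with oleic acid (400 uM, as added). Lipid droplet fluorescence (488 nm excitation, 500-530 nm channel) was read by laser-scanning cytometry and normalized to 20 uM Triacsin C.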

[19] = measured here: cell count channel max response
[20] = measured here: lipid channel max response

CC(=O)NS(=O)(=O)c1ccc(N)cc1
outcome [1]: inactive | outcome [2]: inactive | outcome [3]: inactive | outcome [4]: inactive | outcome [5]: inactive | outcome [6]: inactive | outcome [7]: inactive | outcome [8]: inactive | outcome [9]: inactive | outcome [10]: inactive | outcome [11]: inactive | outcome [12]: inactive | outcome [13]: inactive | outcome [14]: inactive | outcome [15]: inactive | outcome [16]: inactive | outcome [17]: inactive | activity change, negative = inhibition ([18]; at 25.7 µM (top of the series)): -1.25% (inactive) | activity change, negative = inhibition ([18]; at 57.5 µM (top of the series)): 7% (inactive) | max response [18, 19]: 0.487% and 9.27% | max response [18, 20]: -1.3% and 19.7%

Cc1cccc(Nc2ccccc2C(=O)O)c1C
activity change, negative = inhibition ([18]; at 25.7 µM (top of the series)): -1.13% (inactive) | activity change, negative = inhibition ([18]; at 57.5 µM (top of the series)): 13.8% (inactive) | max response [18, 19]: -7.11% and 0.438% | max response [18, 20]: -8.71% and 19.7%

CCCCCCCC(=O)OCC(COC(=O)CCCCCCC)OC(=O)CCCCCCC
outcome [1]: inactive | outcome [2]: inactive | outcome [3]: inactive | outcome [4]: inactive | outcome [5]: inactive | outcome [6]: inactive | outcome [7]: inactive | outcome [8]: inactive | outcome [9]: inactive | outcome [10]: inactive | outcome [11]: inactive | outcome [12]: inactive | outcome [13]: inactive | outcome [14]: inactive | outcome [15]: inactive | outcome [16]: inactive | outcome [17]: inactive

Cn1c([N+](=O)[O-])cnc1COC(N)=O
activity change, negative = inhibition ([18]; at 25.7 µM (top of the series)): 1.17% (inactive) | activity change, negative = inhibition ([18]; at 57.5 µM (top of the series)): 7.17% (inactive) | max response [18, 19]: -1.45% and 4.32% | max response [18, 20]: -3% and 14.5%

C=CCNC(N)=S
outcome [1]: inactive | outcome [2]: inactive | outcome [3]: inactive | outcome [4]: inactive | outcome [5]: inactive | outcome [6]: inactive | outcome [7]: inactive | outcome [8]: inactive | outcome [9]: inactive | outcome [10]: inactive | outcome [11]: inactive | outcome [12]: inactive | outcome [13]: inactive | outcome [14]: inactive | outcome [15]: inactive | outcome [16]: inactive | outcome [17]: inactive

Cc1cc(=O)[nH]c(=S)[nH]1
outcome [1]: inactive | outcome [2]: inactive | outcome [3]: inactive | outcome [4]: inactive | outcome [5]: inactive | outcome [6]: inactive | outcome [7]: inactive | outcome [8]: inactive | outcome [9]: inactive | outcome [10]: inactive | outcome [11]: inactive | outcome [12]: inactive | outcome [13]: inactive | outcome [14]: inactive | outcome [15]: inactive | outcome [16]: inactive | outcome [17]: inactive

O=C1c2cccc(O)c2C(=O)c2c(O)cccc21
outcome [2]: inactive | outcome [6]: inactive | outcome [7]: inactive | outcome [8]: inactive | outcome [14]: inactive | outcome [15]: inactive | outcome [16]: inactive | outcome [17]: inactive | activity change, negative = inhibition ([18]; at 57.5 µM (top of the series)): -5.01% (inactive) | max response [18, 19]: 2.23% | max response [18, 20]: -1.3%
